{"source": "paper PMC5540273", "about": "(PLoS ONE, 2017);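 note: KINOMEscan kinase panel screen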"}
{"system": "PRKX", "settings": "concentration: 1 μM,replicates: in singlicate; n = 1", "units": {"%Inh": "%"}}
{"compound": "CNC(=O)c1ccccc1Sc1ccc2c(/C=C/c3ccccn3)n[nH]c2c1", "%Inh": 9}
{"compound": "O=C(NCCNc1ccnc(NCc2ccc(F)cc2)n1)c1cc2ccccc2s1", "note": "[GSK1379944]", "%Inh": 19}
{"compound": "CN(C)CCOc1ccc(-c2cc(-c3c[nH]nc3-c3ccccn3)ccn2)cc1", "note": "[GW835314]", "%Inh": 0}
{"compound": "Cc1cc(C(=O)Nc2ccc(Oc3ccc4nc(NC(=O)C5CC5)cn4n3)cc2)nn1-c1ccccc1", "%Inh": 0}
{"compound": "Cc1ccc(-n2nc(C(C)(C)C)cc2NC(=O)Nc2ccc(OCCN3CCOCC3)c3ccccc23)cc1", "note": "[GW839464]", "%Inh": 0}
{"compound": "CCN(CC)CCCCNc1ncc2cc(-c3c(Cl)cccc3Cl)c(NC(=O)NC(C)(C)C)nc2n1", "%Inh": 0}
{"compound": "CCN(CC)CCOc1ccc(Nc2ncc3cc(-c4c(Cl)cccc4Cl)c(=O)n(C)c3n2)cc1", "note": "[SB-601273]", "%Inh": 0}
{"compound": "Cc1cc2cn[nH]c2cc1-c1cccc2c(N)c(C(N)=O)nnc12", "%Inh": 20}
{"compound": "CC(C)Nc1cc(-c2ccc3c(N)n[nH]c3c2)nc(N)n1", "note": "[GSK2221681]", "%Inh": 79}
{"compound": "C[C@@H](Oc1cc(-c2cnn(C3CCNCC3)c2)cnc1N)c1c(Cl)ccc(F)c1Cl", "%Inh": 35}
{"compound": "Cl.Cl.Nc1nc(-c2ccc3c(N)n[nH]c3c2)cc(N2CCCC(NC(=O)c3ccccc3)C2)n1", "note": "(stereo not drawn) [GSK2286775]", "%Inh": 83}
{"compound": "CC(C)N1C(=O)Cc2cc(Nc3ncc(C(F)(F)F)c(NCc4cccc(S(C)(=O)=O)c4)n3)ccc21", "%Inh": 0}
{"compound": "Cl.Cl.NC[C@H](Cc1ccc(C(F)(F)F)cc1)NC(=O)c1cc(Br)c(-c2ccnc3[nH]ccc23)s1", "note": "[GSK1487252]", "%Inh": 96}
{"compound": "C[C@@H]1CCN(C(=O)CC#N)C[C@@H]1N(C)c1ncnc2[nH]ccc12", "%Inh": 0}
{"compound": "CN(C)CC(O)COc1ccc(Nc2nccc(-c3cnn4nc(N5CCOCC5)ccc34)n2)cc1", "note": "(stereo not drawn) [GW767488]", "%Inh": 8}
{"compound": "Cc1occc1-c1nc(N)c(OC[C@@H](N)Cc2c[nH]c3ccccc23)cc1-c1cc2c(C)n[nH]c2cn1", "note": "[GSK1660450]", "%Inh": 79}
{"compound": "Cc1ccc2c(-c3ccncc3)c(-c3ccc(F)cc3)nn2c1.Cl", "note": "[GW461484]", "%Inh": 0}
{"compound": "C[C@H]1Oc2cc(cnc2N)-c2c(nn(C)c2C#N)CN(C)C(=O)c2ccc(F)cc21", "%Inh": 7}
{"compound": "NC(=O)c1cc(-c2ccccc2)cc2c(C3CCNCC3)c[nH]c12", "note": "[GSK301362]", "%Inh": 36}
{"compound": "C=CC(=O)Nc1cc2c(Nc3ccc(F)c(Cl)c3)ncnc2cc1OCCCN1CCOCC1", "note": "[GW781483]", "%Inh": 0}
{"compound": "CCn1c(-c2nonc2N)nc2c(C#CC(C)(C)O)nc(OCCN)cc21.Cl.Cl", "note": "[GSK902056]", "%Inh": 91.6}
{"compound": "Cc1n[nH]c2ccc(-c3cc(OC[C@@H](N)Cc4ccccc4)cnc3-c3ccoc3)cc12.O=C(O)C(F)(F)F.O=C(O)C(F)(F)F", "note": "[GSK507358]", "%Inh": 84}
{"compound": "Cl.Cl.NC[C@H](CC1CCCCC1)NC(=O)c1cc(Br)c(-c2ccnc3[nH]ccc23)s1", "note": "[GSK1581427]", "%Inh": 96.2}
{"compound": "COc1ccc(C[C@@H](CN)NC(=O)c2cc(Br)c(-c3ccnc4[nH]ccc34)s2)cc1.Cl.Cl", "note": "[GSK1389063]", "%Inh": 94.2}
{"compound": "Cl.Oc1cc(-c2nc(-c3ccccc3)[nH]c2-c2ccncc2)ccc1Cl", "note": "[SB-386023]", "%Inh": 0}
{"compound": "Nc1nc(Nc2ccccc2)cc(-c2ccc3c(N)n[nH]c3c2)n1", "note": "[GSK2225749]", "%Inh": 57}
{"compound": "O=C(NCCCN1CCOC1=O)c1cnc(NCc2cc(Cl)ccc2Cl)nc1NC1CCCC1", "%Inh": 0}
{"system": "PRP4", "settings": "concentration: 1 μM,replicates: in singlicate; n = 1", "units": {"%Inh": "%"}}
{"compound": "CNC(=O)c1ccccc1Sc1ccc2c(/C=C/c3ccccn3)n[nH]c2c1", "%Inh": 0}
{"compound": "O=C(NCCNc1ccnc(NCc2ccc(F)cc2)n1)c1cc2ccccc2s1", "note": "[GSK1379944]", "%Inh": 18}
{"compound": "CN(C)CCOc1ccc(-c2cc(-c3c[nH]nc3-c3ccccn3)ccn2)cc1", "note": "[GW835314]", "%Inh": 0}
{"compound": "Cc1cc(C(=O)Nc2ccc(Oc3ccc4nc(NC(=O)C5CC5)cn4n3)cc2)nn1-c1ccccc1", "%Inh": 0}
{"compound": "Cc1ccc(-n2nc(C(C)(C)C)cc2NC(=O)Nc2ccc(OCCN3CCOCC3)c3ccccc23)cc1", "note": "[GW839464]", "%Inh": 15}
{"compound": "CCN(CC)CCCCNc1ncc2cc(-c3c(Cl)cccc3Cl)c(NC(=O)NC(C)(C)C)nc2n1", "%Inh": 0}
{"compound": "CCN(CC)CCOc1ccc(Nc2ncc3cc(-c4c(Cl)cccc4Cl)c(=O)n(C)c3n2)cc1", "note": "[SB-601273]", "%Inh": 31}
{"compound": "Cc1cc2cn[nH]c2cc1-c1cccc2c(N)c(C(N)=O)nnc12", "%Inh": 6}
{"compound": "CC(C)Nc1cc(-c2ccc3c(N)n[nH]c3c2)nc(N)n1", "note": "[GSK2221681]", "%Inh": 7}
{"compound": "C[C@@H](Oc1cc(-c2cnn(C3CCNCC3)c2)cnc1N)c1c(Cl)ccc(F)c1Cl", "%Inh": 0}
{"compound": "Cl.Cl.Nc1nc(-c2ccc3c(N)n[nH]c3c2)cc(N2CCCC(NC(=O)c3ccccc3)C2)n1", "note": "(stereo not drawn) [GSK2286775]", "%Inh": 36}
{"compound": "CC(C)N1C(=O)Cc2cc(Nc3ncc(C(F)(F)F)c(NCc4cccc(S(C)(=O)=O)c4)n3)ccc21", "%Inh": 25}
{"compound": "Cl.Cl.NC[C@H](Cc1ccc(C(F)(F)F)cc1)NC(=O)c1cc(Br)c(-c2ccnc3[nH]ccc23)s1", "note": "[GSK1487252]", "%Inh": 22}
{"compound": "C[C@@H]1CCN(C(=O)CC#N)C[C@@H]1N(C)c1ncnc2[nH]ccc12", "%Inh": 0}
{"compound": "CN(C)CC(O)COc1ccc(Nc2nccc(-c3cnn4nc(N5CCOCC5)ccc34)n2)cc1", "note": "(stereo not drawn) [GW767488]", "%Inh": 2}
{"compound": "Cc1occc1-c1nc(N)c(OC[C@@H](N)Cc2c[nH]c3ccccc23)cc1-c1cc2c(C)n[nH]c2cn1", "note": "[GSK1660450]", "%Inh": 0}
{"compound": "Cc1ccc2c(-c3ccncc3)c(-c3ccc(F)cc3)nn2c1.Cl", "note": "[GW461484]", "%Inh": 0}
{"compound": "C[C@H]1Oc2cc(cnc2N)-c2c(nn(C)c2C#N)CN(C)C(=O)c2ccc(F)cc21", "%Inh": 0}
{"compound": "NC(=O)c1cc(-c2ccccc2)cc2c(C3CCNCC3)c[nH]c12", "note": "[GSK301362]", "%Inh": 2}
{"compound": "C=CC(=O)Nc1cc2c(Nc3ccc(F)c(Cl)c3)ncnc2cc1OCCCN1CCOCC1", "note": "[GW781483]", "%Inh": 0}
{"compound": "CCn1c(-c2nonc2N)nc2c(C#CC(C)(C)O)nc(OCCN)cc21.Cl.Cl", "note": "[GSK902056]", "%Inh": 8}
{"compound": "Cc1n[nH]c2ccc(-c3cc(OC[C@@H](N)Cc4ccccc4)cnc3-c3ccoc3)cc12.O=C(O)C(F)(F)F.O=C(O)C(F)(F)F", "note": "[GSK507358]", "%Inh": 27}
{"compound": "Cl.Cl.NC[C@H](CC1CCCCC1)NC(=O)c1cc(Br)c(-c2ccnc3[nH]ccc23)s1", "note": "[GSK1581427]", "%Inh": 78}
{"compound": "COc1ccc(C[C@@H](CN)NC(=O)c2cc(Br)c(-c3ccnc4[nH]ccc34)s2)cc1.Cl.Cl", "note": "[GSK1389063]", "%Inh": 18}
{"compound": "Cl.Oc1cc(-c2nc(-c3ccccc3)[nH]c2-c2ccncc2)ccc1Cl", "note": "[SB-386023]", "%Inh": 0}
{"compound": "Nc1nc(Nc2ccccc2)cc(-c2ccc3c(N)n[nH]c3c2)n1", "note": "[GSK2225749]", "%Inh": 60}
{"compound": "O=C(NCCCN1CCOC1=O)c1cnc(NCc2cc(Cl)ccc2Cl)nc1NC1CCCC1", "%Inh": 1}
